The term AC50 denotes the concentration at which the activity in the assay is half-maximal.

Active and inactive are the calls of the source. How the source made its calls: active means hit-call score of the fitted dose curve at least 0.9, where 1 is the maximum; inactive means score below 0.9.

In PubChem BioAssay (EPA / NIEHS) one finds outcome and AC50 data, which are given here for 40 compounds.

A short description of the experiment: ATG_FoxO_CIS: Attagene CIS-FACTORIAL HepG2 Assay for human Forkhead box O (FoxO) (AID 2282943). As to conditions: HepG2 Attagene cis-reporter, FoxO element, mRNA; actives raise or lower the signal. Here is the method:
ATG_CIS is a cell-based, multiplexed-readout assay that uses HepG2, a human liver cell line, with measurements taken at 24 hours after chemical dosing in a 24-well plate.ATG_FoxO_CIS is one of 52 assay component(s) measured or calculated from the ATG_CIS assay. It is designed to make measurements of mRNA induction, a form of inducible reporter, as detected with fluorescence intensity signals by Reverse transcription polymerase chain reaction (RT-PCR) and Capillary electrophoresis technology.Data from the assay component ATG_FoxO_CIS was analyzed into 1 assay endpoint. This assay endpoint, ATG_FoxO_CIS, was analyzed with bidirectional fitting relative to DMSO as the negative control and baseline of activity. Using a type of inducible reporter, measures of mRNA for gain or loss-of-signal activity can be used to understand the reporter gene at the transcription factor-level as they relate to the gene FOXO1 and FOXO3. Furthermore, this assay endpoint can be referred to as a primary readout, because this assay has produced multiple assay endpoints where this one serves a reporter gene function. To generalize the intended target to other relatable targets, this assay endpoint is annotated to the dna binding intended target family, where the subfamily is forkhead box protein.
Human liver HepG2 cells are transiently transfected with multiple reporter transcription units (MRTUs) in 6-well plates using FuGene 6 reagent (Roche; 3 ml FuGene/1 mg DNA). The MRTU constructs are regulated by a cis-regulating element (promoter). […] A major difference between the CIS and TRANS system is that in CIS activities of endogenous TFs are measured, whereas the TRANS assay evaluates changes in activities of exogenous, chimeric NR-Gal4 proteins. […] At the end of 24 hour incubation, total RNA was isolated using TriZol reagent (Invitrogen). The isolated RNA is then reverse-transcribed using oligo(dT) primer and Mo-MLV reverse transcriptase (Invitrogen) with DNAse I (Ambion) treatment for 30 min. The one-tenth of the produced cDNA was amplified by PCR using Taq DNA polymerase (Invitrogen) and two reporter sequence-specific primers. The PCR products were fluorescently labeled by primer extension with 6-arboxyfluorescein (6-FAM) 5'-labeled reporter sequence-specific primer (2 min at 95 C, 20 s at 68 C and 10 min at 72 C) and these products were digested with 5U of HpaI (New England Biolabs) for 2h at 37 C. The fragments were purified using Qiaquick PCR columns (Qiagen), analyzed on an ABI 3130xL genetic analyzer (Applied Biosystems) with peak positions identified by using a set of X-rhodamine (ROX)-labeled MapMarker1000 molecular weight standards (BioVentures). The raw capillary electrophoresis data was processed using Attagraph software (Attagene).
For the compound `CC=C(C)C=CC=C(C)C`, the result was inactive.
`CCCC(C)C(=O)OCC` (stereo not given): the outcome was inactive.
Still for that read-out and setting: under `CN1CCN(C)CC1` stands “inactive”.
For `CCCCCCCCCCCC(C)=O`, the concentration at half-maximal activity (AC50) was 171 µM (active).
`C=CCCCCCCCCO`: the compound was classed as inactive.
The same measure, in the same setting: as for `CC(C)c1cc(C(C)C)cc(C(C)C)c1`, the entry is “inactive”; as for `Cc1noc(NS(=O)(=O)c2ccc(N)cc2)c1C`, “inactive”; as for `CCCCC/C=C\C/C=C\CCCCCCCC(=O)O`, “inactive”.
The same measure, in the same setting: under `CCCC/C=C/C=C\C=O` stands “inactive”; under `C=CCOC(=O)c1ccc(C(=O)OCC=C)c(C(=O)OCC=C)c1`, “inactive”.
As for `C=CC(=O)OCC(C)OCC(C)OCC(C)OC(=O)C=C` (stereo not given), the AC50 is 100 µM (active).
`N#CC1(N)CCCCC1`: the compound was classed as inactive.
On the same count and under the same terms, as for `CC(C)(CO)C(O)C(=O)NCCCO` (stereo not given), the entry is “inactive”; as for `CCCCCCCOC(=O)c1ccc(O)cc1`, “inactive”.
Same read-out and setting: under `CCCCCCCCC(CO)CCCCCC` (stereo not given) stands “inactive”; under `COC(OC)(C(=O)c1ccccc1)c1ccccc1`, “inactive”; under `CCOc1ccc(NC(N)=O)cc1`, “inactive”.
Still for that read-out and setting: as for `O=C(Oc1ccccc1)c1ccccc1O`, the entry is “inactive”; as for `CCCSSCCC`, “inactive”.
As to `C=CCNCC=C`, the compound was called inactive.
On the same count and under the same terms, as for `c1ccc2cnccc2c1`, the entry is “inactive”; as for `CC(=O)OCCc1ccccc1`, “inactive”.
The same measure, in the same setting: under `CC(=O)c1ccccc1O` stands “inactive”; under `CC(=O)OC1CCCCC1`, “inactive”.
On to `Nc1cccc(N)n1`, for which the call was inactive.
For `CC(C)CCCCCOC(=O)CS`, the compound was classed as inactive.
`N=C1C=CC(=C(c2ccc(N)cc2)c2ccc(N)cc2)C=C1`: the concentration at half-maximal activity (AC50) was 180 µM (active).
As for `Cc1c(O)cccc1O`, the call was inactive.
Same read-out and setting: under `CCCCCCCCCC(C)=O` stands “inactive”; under `c1ccc2c(c1)[nH]c1ccccc12`, “inactive”.
Consider `CC(C)COC(=O)CC(C(=O)OCC(C)C)S(=O)(=O)O` (stereo not given), for which the call was inactive.
Same read-out and setting: as for `Nc1ncnc2nc[nH]c12`, the entry is “inactive”; as for `CCOC(=O)/C=C\C(=O)OCC`, “inactive”.
Still for that read-out and setting: as for `Cc1ccccc1CCO`, the entry is “inactive”.
Regarding `CCCCNS(=O)(=O)c1ccccc1`, the result was inactive.
On the same count and under the same terms, as for `O=C(C=Cc1ccccc1)OCCc1ccccc1`, the entry is “inactive”; as for `CC1=CCC(C(C)C)C=C1` (stereo not given), “inactive”; as for `CC(C)=CCCC(C)=CC#N`, “inactive”.
Same read-out and setting: under `O=C(O)CCCC(=O)O` stands “inactive”; under `CCCCc1ccc(Cl)cc1`, “inactive”.
